Compound activity as filed in PubChem.
GLS inh = blocks human kidney-isoform glutaminase activity. AID 624170. GLS enzymatic activity, qHTS titration. actives 0.21% (n = 410,000). O94925. Potency, µM (doses to about 45.5 µM), for the others: at the top dose activity change, negative = inhibition, most hits filed as inhibitors; further: on the % scale 0 is the no-effect control and ±100 the full control effect
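Assay buffer: 45 mM KH2PO4 pH 8.2, 0.02% Tween-20. hKGA acts on L-glutamine (1 mM solution added); product glutamate is reported by an oxidase/peroxidase Amplex Red coupling, with fluorescence taken at baseline and 30 min.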
G9a block = G9a (human) methyltransferase inhibition. Q96KQ7. G9a H3K9 monomethylation, AlphaScreen, 2 h. Potency, µM (top dose mostly 102 µM), for the others: top-dose activity, negative = inhibition, most hits filed as inhibitors. actives 8.8% (n = 350,000). AID 504332; further: on the % scale 0 is the no-effect control and ±100 the full control effect; nearly all actives have a fitted effect of over 75% in size
Target sequence (Q96KQ7 913-1193 limits assumed): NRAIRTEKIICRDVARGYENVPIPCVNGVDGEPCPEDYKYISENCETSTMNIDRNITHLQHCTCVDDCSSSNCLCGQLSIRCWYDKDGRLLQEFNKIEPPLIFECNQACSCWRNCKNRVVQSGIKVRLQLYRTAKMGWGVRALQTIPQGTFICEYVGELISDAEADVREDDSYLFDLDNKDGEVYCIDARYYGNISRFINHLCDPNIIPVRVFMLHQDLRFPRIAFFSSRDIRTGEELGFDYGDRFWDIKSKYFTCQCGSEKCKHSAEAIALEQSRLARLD
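Compounds were preincubated with 20 nM G9a for 15 min, after which biotinylated H3K9 peptide (500 nM) and SAM (20 uM) started a 2 h room-temperature reaction. Monomethylated product was quantified by antibody-based AlphaScreen chemiluminescence.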
JMJD2A Tudor = JMJD2A Tudor domain (human) inhibition; actives 4.4% (n = 390,000); AlphaScreen JMJD2A-Tudor / H3K4me3 peptide binding; AID 504339; O75164; Potency, µM (doses to about 114 µM), for the others: top-dose activity change, negative = inhibition, usual class: inhibitors; further: on the % scale 0 is the no-effect control and ±100 the full control effect; nearly all actives have a fitted effect of over 50% in size
HP1b binding inh = HP1-beta chromodomain-methylated histone interaction inhibition. P83916. AlphaScreen HP1-beta / biotin-H3K9me3 peptide binding. Potency, µM (doses to about 114 µM), for inactives: at the highest dose activity change, negative = inhibition, usual class: inhibitors. actives 0.56% (n = 390,000). AID 540317; further: nearly all actives have a fitted effect of over 70% in size
Target sequence (P83916 whole entry, looked up): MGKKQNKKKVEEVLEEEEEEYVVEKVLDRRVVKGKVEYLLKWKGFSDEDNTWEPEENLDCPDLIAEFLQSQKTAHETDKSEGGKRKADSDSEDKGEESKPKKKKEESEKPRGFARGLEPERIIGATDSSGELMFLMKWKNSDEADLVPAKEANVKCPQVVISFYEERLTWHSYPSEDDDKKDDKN
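AlphaScreen: HP1-beta (50 nM) preformed 30 min with biotin-H3(1-18)K9me3 peptide (50 nM) in PBS pH 7.4, 0.01% Tween-20. Compound added for 30 min at RT, then streptavidin donor/nickel chelate acceptor beads (10 ug/mL) for 30 min.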
BAZ2B inh = blocks human BAZ2B | Q9UIF8 | AlphaScreen BAZ2B-H3K14Ac peptide displacement | Potency, µM (titrated, usually from 114 µM), inactives show at the highest dose activity change, negative = inhibition, most hits filed as inhibitors | actives 4.4% (n = 360,000) | AID 504333; further: on the % scale 0 is the no-effect control and ±100 the full control effect; nearly all actives have a fitted effect of over 60% in size
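Compounds, titrated to a top concentration of 110 uM, were incubated 30 min at room temperature with preformed BAZ2B/acetyl-K14 H3 peptide complex (50 nM each). Proximity signal was measured by AlphaScreen after 20 min with beads.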
Starred values were filed as active, the others as inactive; ? = inconclusive; · = not tested or not shown; [ ] = another dose, or the depositor's remark. Rows were chosen to be rich in hits. Some 10% of all compounds tested hit in one or more screens of this group. The call rests on the fitted dose curve; in most records, active means well fitted curve in the direction sought with a large enough effect; inconclusive means small, poorly fitted or top-dose-only effect, or another doubt; inactive means no such curve, though single readings can be large; an effect the other way counts as inactive or inconclusive. Potency means the concentration at half of the fitted maximal effect.

SMILES	GLS inh	G9a block	JMJD2A Tudor	HP1b binding inh	BAZ2B inh
CN(C)c1ccc2c(c1)Sc1cc(N(C)C)ccc1N2C(=O)c1ccccc1	-12.3%	10µM*	14.1µM*	12.6µM*	8.91µM*
Cc1cc(C(=O)C(C)Cl)c(C)n1Cc1ccco1 (stereo not given)	29.5%	?	50.1µM*	?	?
O=C(N/N=C/C1CCCCC1)c1ccccn1	-0.2%	52.1%[12.7 µM]	-17.3%	73.4%	?
COc1ccc(NS(=O)(=O)c2ccc(C)cc2)c([N+](=O)[O-])c1	16.0%	?	-2.9%[11.4 µM]	?	-33.4%
CCOc1ccc(OCCn2c(=S)[nH]c3ccccc32)cc1	-6.9%	7.08µM*	?	?	50.1µM*
O=C(NC1CCCCC1)c1csnn1	-5.8%	·	-6.2%	35.3%	·
C=CCN(CC=C)c1ccc(N2C(=O)C3CCCCC3C2=O)cc1[N+](=O)[O-] (stereo not given)	-3.2%	22.4µM*	?	-17.0%	?
CCN(CC)c1ccc(C2N(C(=O)N3CCOCC3)CCN2S(=O)(=O)c2ccc(C)cc2)cc1 (stereo not given)	26.6%	?	?	-10.7%	?
Cn1ccc2cc3c(cc21)CCN3C(=O)Nc1cccnc1	23.4%	9.47µM*	79.4µM*	-27.6%	?
Cc1c2cc(O)c(=O)cc-2oc2cc(O)c(O)cc12	?	7.94µM*	1.41µM*	0.708µM*	4.47µM*
O=C(NCc1ccccn1)c1ccc(Cl)c(S(=O)(=O)NCc2ccccc2)c1	-0.4%	35.6%[12.7 µM]	-5.1%	42.1%	-3.1%
Cc1ccc(Nc2n[nH]c(=S)s2)cc1	20.2%	·	·	·	·
O=C(Nc1nnc(SCC(=O)N2CCCc3ccccc32)s1)c1ccc2ccccc2c1	12.4%	?	-3.5%	14.2%	-28.3%
O=[N+]([O-])c1cccc(-c2nc(NCc3ccccc3)c3ccccc3n2)c1	-2.5%	?	-17.4%	5.1%	?
COc1cc(-c2csc(N3CCOCC3)n2)cc(OC)c1OC	-6.4%	56.2µM*	-23.6%	13.7%	?
O=C(O)c1cccc(N/N=C/c2ccc(F)c(F)c2)c1	?	7.94µM*	-18.2%	39.4%	5.7%
CCCC(=O)C1=C(O)C(C(=O)OC)C(C)(C)CC1=Nc1cccc2ccccc12 (stereo not given)	5.6%	?	0.0%	34.8%	11.4%
COc1ccc(OC)c2[nH]c(=O)c(CCNC(=O)C(=O)c3c(C)[nH]c4ccccc34)cc12	-0.9%	5.8%	-6.9%	21.1%	-24.8%
O=S(=O)(Nc1ccc(N2CCOCC2)cc1)c1cc(Cl)ccc1Cl	6.7%	44.7µM*	?	-6.4%	-31.2%
COc1ccc(Nc2nc(-c3ccc(OC)cc3)c(CCC(=O)O)s2)cc1	?	?	-35.6%	-18.9%	?
C[C@H](NC(=O)c1nc[nH]c1C(=O)NC1CCNCC1)C(=O)OC(C)(C)C	-7.6%	?	-22.0%	30.4%	50.1µM*
COc1ccc(NC(=O)N2CCN(S(C)(=O)=O)CC2)cc1	30.8%	-7.5%	?	5.6%	-34.8%
O=C(COc1cccc(Cl)c1)Nc1ccc(N2CCOCC2)cc1	32.8%	79.4µM*	-28.8%	13.1%	2.9%
CCOC(=O)C1CCCN(CC(=O)Nc2c(C(=O)OC)[nH]c3ccccc23)C1 (stereo not given)	12.7%	-26.1%	-9.5%	7.7%	-25.1%
c1ccc2c(C[C@@H]3CNCCN3CC3CCCCC3)cccc2c1	15.5%	15.6%[2.33 µM]	?	-2.0%	39.8µM*
SMILES	GLS inh	G9a block	JMJD2A Tudor	HP1b binding inh	BAZ2B inh
C=CCc1cc(/C=C2/NC(=S)NC2=O)cc(OC)c1O	-1.6%	29.4%[12.7 µM]	-23.0%	1.3%	-35.0%
Cc1c(Cl)cnn1CC(=O)NC1C(=O)N2C(C(=O)O)=C(CSc3nnnn3C)CSC12 (stereo not given)	-23.6%	?	-15.9%	36.6%	56.2µM*
CCSc1ccc2cc(OC)ccc2[n+]1CC	?	20µM*	?	28.7%	10.8%
COc1ccc(CCN2CC(C(=O)Nc3ccc4c(c3)OCO4)CC2=O)cc1OC (stereo not given)	32.4%	1.1%[59 µM]	79.4µM*	?	?
COc1ccc2c(c1)c(C(=O)N/N=C/c1ccc(O)c(O)c1)c(C)n2C	7.08µM*	50.1µM*	-26.5%	-5.6%	?
Cc1ccc(NC(=O)CN2C(=O)S/C(=C/c3ccc(-c4cccc(C(=O)O)c4)o3)C2=O)cc1	?	·	44.7µM*	?	15.8µM*
Cc1cccc(NC(=O)c2cc3ccccc3o2)c1	7.3%	10.7%[59 µM]	13.2%	36.3%	10.5%
COc1ccc(S(=O)(=O)N2c3ccccc3OCC2CC(=O)O)cc1 (stereo not given)	7.5%	-0.3%	-35.9%	25.9%	-17.5%
CC1=C(/C=N/Nc2ccc([N+](=O)[O-])cc2[N+](=O)[O-])C(C)(C)CCC1	2.0%	20µM*	2.82µM*	8.91µM*	3.55µM*
CCOC(=O)c1c(S(=O)(=O)N2CCC(C(=O)Nc3ncccc3C)CC2)c(C)n(C)c1C	5.9%	11.3%[59 µM]	-12.0%	6.0%	-14.2%
CCOC(=O)CCc1nc2ccccc2[nH]1	-1.2%	17.7%	-0.6%	11.8%	4.7%
CS(=O)(=O)c1ccc(C(=O)N2CC(=O)Nc3ccccc32)cc1	4.5%	50.1µM*	3.1%	25.1%	-3.8%
Clc1ccc(-c2nnc(NCCN3CCCC3)c3ccccc23)cc1	-3.6%	?	?	41.4%	?
CSc1ccccc1C(=O)NC1CCCN(c2ccc(C(F)(F)F)cn2)C1 (stereo not given)	-6.9%	8.91µM*	-6.2%	67.4%	-13.0%[57.1 µM]
C=CCOc1c(Cl)cc(CNn2cn[nH]c2=S)cc1OC	5.2%	?	?	28.7%	-14.6%
O=C(Nc1ccc(C(=O)N2CCOCC2)cc1)c1ccccc1	0.0%	·	-1.4%	61.9%	·
Cc1ccc(CN(Cc2ccco2)C(=S)NCC(=O)NCc2cccnc2)cc1	-16.5%	12.6µM*	-32.3%	?	?
O=C(NCCCN1CCOCC1)c1ccc2ccccc2c1	-8.4%	-14.0%	-16.6%	8.0%	?
CC(C)Sc1nnc(NC(=O)c2ccco2)s1	0.7%	25.1µM*	-6.8%	52.4%	-24.4%
COc1ccc(C(=O)NC(=S)Nc2ccc(S(=O)(=O)Nc3cc(OC)ncn3)cc2)cc1	43.9%	?	-16.4%	-1.7%	?
CCN1C(=O)C2CCCCN2c2ccc(C(=O)NCCOC)cc21 (stereo not given)	22.8%	79.4µM*	0.0%	51.2%	0.4%
Cc1cc(Nc2ccc3c(c2)OCCO3)c2ccccc2n1	18.3%	?	-20.1%	-7.1%	-8.0%
COc1ccc(Nc2ccccc2)c(C)c1	9.2%	?	?	-26.8%	?
COc1ccc(S(=O)(=O)NCCN2CCOCC2)cc1[N+](=O)[O-]	0.2%	50.1µM*	-18.6%	-8.7%	-1.3%
CCSc1nnc(NC(=O)c2ccc(Br)s2)s1	3.0%	-25.3%[12.7 µM]	-4.5%	5.8%	-1.7%
